Where “and” joins values, the source holds several entries; their conditions need not be identical. Equal values may be shown once. Inconclusive results are not listed. Calls of active or inactive are those of the source. The call rests on the fitted dose curve; in most records, active means well fitted inhibition curve with a large enough effect; inconclusive means small, poorly fitted or top-dose-only effect; inactive means flat fitted curve, though single readings scatter.
Key:
JCK = test: qHTS profiling for inhibitors of Plasmodium falciparum proliferation (AID 504749); further: potency means the concentration at half of the fitted maximal effect; details: P. falciparum in erythrocytes, SYBR Green DNA, 72 h; series mostly up to 28.7 µM
Method in brief: (§1)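 Fluorescence of SYBR Green-bound parasite DNA, read at 485/535 nm, served as the growth measure. Infected erythrocytes were cultured with compound 72 h; artemisinin (0.29 uM) and DMSO wells defined the normalization range.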

N140 = test: as above; details: P. falciparum in erythrocytes, SYBR Green DNA, 72 h; series mostly up to 28.7 µM
Method in brief: as §1

P93_24 = test: as above; details: P. falciparum in erythrocytes, SYBR Green DNA, 72 h; series mostly up to 28.7 µM
Method in brief: as §1

P94_40 = test: as above; details: P. falciparum in erythrocytes, SYBR Green DNA, 72 h; series mostly up to 28.7 µM
Method in brief: as §1

PAD = test: as above; details: P. falciparum in erythrocytes, SYBR Green DNA, 72 h; series mostly up to 28.7 µM
Method in brief: as §1

PC15 = test: as above; details: P. falciparum in erythrocytes, SYBR Green DNA, 72 h; series mostly up to 28.7 µM
Method in brief: as §1

PC26 = test: as above; details: P. falciparum in erythrocytes, SYBR Green DNA, 72 h; series mostly up to 28.7 µM
Method in brief: as §1

PC49 = test: as above; details: P. falciparum in erythrocytes, SYBR Green DNA, 72 h; series mostly up to 28.7 µM
Method in brief: as §1

SC27B = test: as above; details: P. falciparum in erythrocytes, SYBR Green DNA, 72 h; series mostly up to 28.7 µM
Method in brief: as §1

TAB109 = test: as above; details: P. falciparum in erythrocytes, SYBR Green DNA, 72 h; series mostly up to 28.7 µM
Method in brief: as §1

TAB113 = test: as above; details: P. falciparum in erythrocytes, SYBR Green DNA, 72 h; series mostly up to 28.7 µM
Method in brief: as §1

TAB165 = test: as above; details: P. falciparum in erythrocytes, SYBR Green DNA, 72 h; series mostly up to 28.7 µM
Method in brief: as §1

CRL-7250 = normal cell line; test: Cytotoxic Profiling of Annotated Libraries Using Quantitative High-Throughput Screening (AID 1296008); details: Five cell lines viability, CellTiter-Glo ATP luminescence, 48-72 h; max response: hits give low values; on max response: on the % scale 0 is the no-effect control and ±100 the full control effect
Method in brief: (§2)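 Compounds were pin-transferred onto cells and incubated 48 or 72 hr at 37 degree Celsius, 95% humidity. CellTiter-Glo was added, plates sat 10 min at room temperature, then ATP-coupled luminescence was imaged as the viability read-out.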

HEK293 = test: as above; details: Five cell lines viability, CellTiter-Glo ATP luminescence, 48-72 h; max response: hits give low values
Method in brief: as §2

KB-3-1 = test: as above; details: Five cell lines viability, CellTiter-Glo ATP luminescence, 48-72 h; max response: hits give low values
Method in brief: as §2

NIH3T3 = test: as above; details: Five cell lines viability, CellTiter-Glo ATP luminescence, 48-72 h; max response: hits give low values
Method in brief: as §2

HEK293T = test: qHTS assay to identify novel small-molecules to repurpose for Merkel cell carcinoma treatment (AID 1296009); details: MCC and control cell lines, CellTiter-Glo viability, 72 h; at 44.8 µM (top of the series) unless noted
Method in brief: (§3)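 Luminescence from CellTiter-Glo, read 10 min after addition at room temperature, reported viability following a 72 hr, 37 degree celsius treatment with NPC or MIPE compounds in titration; values normalized to plate controls.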

W2 = test: qHTS profiling for inhibitors of Plasmodium falciparum proliferation (AID 504749); further: potency means the concentration at half of the fitted maximal effect; details: P. falciparum in erythrocytes, SYBR Green DNA, 72 h; series mostly up to 28.7 µM
Method in brief: as §1

HaCat [1] = test: Cytotoxic Profiling of Annotated Libraries Using Quantitative High-Throughput Screening (AID 1296008); details: Five cell lines viability, CellTiter-Glo ATP luminescence, 48-72 h; max response: hits give low values; on max response: on the % scale 0 is the no-effect control and ±100 the full control effect
Method in brief: as §2

HACAT [2] = test: qHTS assay to identify novel small-molecules to repurpose for Merkel cell carcinoma treatment (AID 1296009); details: MCC and control cell lines, CellTiter-Glo viability, 72 h; at 44.8 µM (top of the series) unless noted
Method in brief: as §3
Further: nearly all actives have a fitted effect of over 60% in size.

O=C(O)CP(=O)(O)O
inactive: Potency (JCK) | Potency (N140) | Potency (P93_24) | Potency (P94_40) | Potency (PAD) | Potency (PC15) | Potency (PC26) | Potency (PC49) | Potency (SC27B) | Potency (TAB109) | Potency (TAB113) | Potency (TAB165) | max response (CRL-7250) -7.2% | outcome (HEK293) | max response (KB-3-1) 0.355% | outcome (NIH3T3) | outcome (HEK293T)

COc1ccc(CN(CCN(C)C)c2ccccn2)cc1
inactive: Potency (P93_24) | Potency (P94_40) | Potency (PAD) | Potency (PC15) | Potency (PC26) | Potency (TAB113) | Potency (TAB165) | max response (CRL-7250) 1.58% | outcome (HaCat [1]) | max response (KB-3-1) -13% | max response (NIH3T3) 2.14% | outcome (HACAT [2])
active: Potency (JCK) 1.26 µM | Potency (PC49) 0.178 µM | Potency (W2) 7.57 µM

CC(N=C(NC#N)Nc1ccncc1)C(C)(C)C (centres undefined)
inactive: Potency (JCK) | Potency (N140) | Potency (P93_24) | Potency (P94_40) | Potency (PAD) | Potency (PC15) | Potency (PC26) | Potency (PC49) | Potency (SC27B) | Potency (TAB109) | Potency (TAB113) | Potency (TAB165) | Potency (W2) | outcome (CRL-7250) | outcome (HaCat [1]) | max response (KB-3-1) -0.411% | max response (NIH3T3) 0.852% | outcome (HACAT [2])

c1cc(CN2CCCCC2)cc(OCCCNc2nc3ccccc3s2)c1
inactive: Potency (JCK) | max response (CRL-7250) -17.3% | outcome (HaCat [1]) | max response (KB-3-1) -9.4% | outcome (HACAT [2])
active: Potency (P94_40) 10 µM | Potency (TAB109) 2.24 µM | Potency (TAB165) 3.98 µM | Potency (W2) 4.78 µM

c1cnc(N2CCN(Cc3ccc4c(c3)OCO4)CC2)nc1
inactive: Potency (JCK) | Potency (N140) | Potency (P93_24) | Potency (P94_40) | Potency (PAD) | Potency (PC15) | Potency (PC26) | Potency (PC49) | Potency (SC27B) | Potency (TAB109) | Potency (TAB113) | Potency (TAB165) | Potency (W2) | max response (CRL-7250) -1.35% | outcome (HaCat [1]) | max response (KB-3-1) -6.36% | max response (NIH3T3) -2.83% | outcome (HACAT [2])

CCOC(=O)C1=C(C)NC(C)=C(C(=O)OC)C1c1cccc([N+](=O)[O-])c1 (centres undefined)
active: Potency (N140) 11.2 µM | Potency (P94_40) 11.2 µM | Potency (SC27B) 12.6 µM | Potency (TAB165) 10 µM
inactive: outcome (CRL-7250) | outcome (HaCat [1]) | max response (KB-3-1) -12.8% | max response (NIH3T3) -0.464% | outcome (HACAT [2])

CCO/C([O-])=N/c1c[n+](N2CCOCC2)no1
inactive: Potency (JCK) | Potency (N140) | Potency (P93_24) | Potency (P94_40) | Potency (PAD) | Potency (PC15) | Potency (PC26) | Potency (PC49) | Potency (SC27B) | Potency (TAB109) | Potency (TAB113) | Potency (TAB165) | Potency (W2) | outcome (CRL-7250) | max response (HEK293) -1.87% | max response (KB-3-1) -5.15% | max response (NIH3T3) -0.944%

C[N+](C)(C)CCOC(N)=O
inactive: Potency (JCK) | Potency (N140) | Potency (P93_24) | Potency (P94_40) | Potency (PAD) | Potency (PC15) | Potency (PC26) | Potency (PC49) | Potency (SC27B) | Potency (TAB109) | Potency (TAB113) | Potency (TAB165) | Potency (W2) | max response (CRL-7250) 1.41% | outcome (HEK293) | max response (KB-3-1) 27.4% | max response (NIH3T3) -0.0921% | outcome (HEK293T)

COC(=O)[C@H]1[C@H]2C[C@@H]3c4[nH]c5cc(OC)ccc5c4CCN3C[C@H]2C[C@@H](OC(=O)c2cc(OC)c(OC)c(OC)c2)[C@@H]1OC
inactive: max response (CRL-7250) 0.615% and 0.375% | max response (HaCat [1]) -6.17% and -7.84% | max response (KB-3-1) 21.8% and -5.12% | max response (NIH3T3) -3.91% and -6.42%
active: Potency (N140) 3.98 µM | Potency (P93_24) 10 µM | Potency (P94_40) 7.94 µM | Potency (PAD) 2 µM | Potency (PC15) 11.2 µM | Potency (PC26) 2.13 µM | Potency (PC49) 7.94 µM | Potency (SC27B) 7.08 µM | Potency (TAB109) 8.91 µM | Potency (TAB113) 5.62 µM | Potency (TAB165) 3.98 µM | Potency (W2) 3.79 µM

Nc1nc(N)c2nc(-c3ccccc3)c(N)nc2n1
inactive: Potency (JCK) | Potency (N140) | Potency (P93_24) | Potency (P94_40) | Potency (PAD) | Potency (PC15) | Potency (PC26) | Potency (PC49) | Potency (SC27B) | Potency (TAB109) | Potency (TAB113) | Potency (TAB165) | max response (CRL-7250) -19.7% | max response (HaCat [1]) -19.1% | max response (KB-3-1) -2.1%

CCCCNc1c(C(=O)OCC)c(C)nc2c1cnn2CC
inactive: Potency (JCK) | Potency (N140) | Potency (P93_24) | Potency (PAD) | Potency (PC15) | Potency (PC26) | Potency (PC49) | Potency (SC27B) | Potency (TAB109) | Potency (TAB113) | max response (CRL-7250) -21.3% | max response (HaCat [1]) -1.24% | max response (KB-3-1) 1.34%

COc1ccc2c(c1OC)C(=O)O[C@@H]2[C@H]1c2c(cc3c(c2OC)OCO3)CCN1C
inactive: max response (CRL-7250) 4.94% | max response (KB-3-1) -12.5% | max response (NIH3T3) -0.798%

CCCC(C(=O)OCCN(CC)CC)(c1ccccc1)c1ccccc1
inactive: max response (CRL-7250) -17.9% | max response (HaCat [1]) -7.15% | max response (KB-3-1) -8.71% | max response (NIH3T3) -27.5%
active: Potency (PAD) 11.2 µM | Potency (PC15) 10 µM | Potency (PC26) 12 µM | Potency (PC49) 7.08 µM | Potency (TAB109) 11.2 µM | Potency (TAB113) 10 µM | Potency (W2) 7.57 µM

Source: PubChem BioAssay (NCATS)
